Laboratory results taken from ChEMBL document CHEMBL4513216, “Probing the Open Global Health Chemical Diversity Library for Multistage-Active Starting Points for Next-Generation Antimalarials” (ACS Infect Dis, 2020).
Out of some 65,000 compounds screened, about 2,100 (3.2%) showed an effect of 50% or more. The median lay at about -52%. The entries come from a sample that favours strong results as a whole.

system: Plasmodium falciparum; test: Screen against P. falciparum Asexual Blood Stage (ABS), at 5uM; type: functional, Dd2; conditions: tested at 5 uM

Compound	INHIBITION
CC1CCCN(CCNC(=O)c2ccn(-c3ccccc3)n2)C1 (stereo not drawn)	50.8%
COc1ccc(CN(Cc2cncn2C)CC2CCCO2)c(OC)c1 (stereo not drawn)	-22.7%
c1cnc2c(c1)cc([C@H]1CCCO1)n2CCN1CCCCC1	25.8%
Cc1cnn(CCNCc2csc(-c3ccc(C)o3)n2)c1	-32.6%
Cc1ccc2c(c1)C(NCc1ccccn1)CC2 (stereo not drawn)	37.5%
CC(C)c1n[nH]c(C2CN(C(=O)Cn3ccccc3=O)CCO2)n1 (stereo not drawn)	-40.5%
CN1CCOC(CNCc2csc(C3CCCC3)n2)C1 (stereo not drawn)	-14.3%
CCC(CN1CCCC1)n1cncc1-c1cnn(-c2ccccc2)c1 (stereo not drawn)	56.2%
Cn1ccnc1CN1CCC2(COCCN(S(=O)(=O)C3CC3)C2)C1 (stereo not drawn)	-106%
CC(C)C1CN(C(=O)c2cn3cc(Cl)cnc3n2)CCCN1CC1CC1 (stereo not drawn)	-26.8%
CN(C)CCn1ccnc1C1CCCN(c2cc(N)ncn2)C1 (stereo not drawn)	-52.8%
CN1CCO[C@@H]2CN(S(=O)(=O)c3ccc(F)cc3)CC[C@@H]2C1	62.7%
COCCn1cncc1CN1CCCC(C(=O)Cc2ccccc2)C1 (stereo not drawn)	-43.6%
c1cnc(N2CC[C@@H]3O[C@@H](COCc4cccnc4)CC[C@@H]32)nc1	-60.3%
O=C(NCc1ccncc1)Nc1cc(C(F)(F)F)c[nH]c1=O	-57.7%
COc1ccc(C[C@H]2CN(C3CCOCC3)CC[C@@H]2OCC2CC2)cc1	60.9%
O=C(C(CNCc1cccnc1)c1ccccc1)N1CCOCC1 (stereo not drawn)	-52.2%
OC1(CNCc2ccc(F)c(C(F)(F)F)c2)CCSCC1	56.4%
CN(C)CCNCC1(O)CCCN(Cc2cccc(F)c2F)C1=O (stereo not drawn)	-65.2%
CN(C)CCN1CCCC12CCN(C(=O)c1ccco1)CC2	33.9%
CCS(=O)(=O)N1C[C@H](c2nc(C)no2)C[C@H]2OCC[C@H]21	-101%
CCC(O)(CNCc1ccncc1)c1ccc(Br)cc1 (stereo not drawn)	8.37%
CC(C)CCN1C(=O)c2ccc(C(=O)NCCc3c[nH]cn3)cc2C1=O	-19.2%
CN1CCCC1CNC(=O)CCCOc1ccc(F)cc1 (stereo not drawn)	48.7%
CO[C@H]1CN(C(=O)OC(C)(C)C)CC1NCc1ccoc1 (stereo partly drawn)	-73.1%
CC1CCN(CCCNS(=O)(=O)c2cccc(F)c2)CC1	54.9%
Cc1ccc2c(ccn2CC(=O)NC[C@@H]2CCCN3CCCC[C@H]23)c1	49%

Compound	INHIBITION
O=C(N1CCN(CCO)CC1)C1(O)Cc2ccccc2C1	-1.26%
Cc1cccc(C(=O)N2CC[C@@H]3[C@H]2CCC(=O)N3c2ccccc2)n1	-87%
Cn1cc(CNC2CCCOc3c2ccc2ccccc32)cn1 (stereo not drawn)	63.1%
O=S(=O)(Cc1cccc(Cl)c1)CC(O)Cn1cccn1 (stereo not drawn)	-0.894%
COCCC(=O)N1CCC2(COCc3cnc(N(C)C)nc32)C1 (stereo not drawn)	-29%
O=S(=O)(c1ccccc1)N1CCC2(CCCN2CC2CCCC2)C1 (stereo not drawn)	48%
CN(C)C(CNCc1nc(-c2ccsc2)no1)c1cccc(F)c1 (stereo not drawn)	-31.3%
Cc1cnc(-n2cnnc2)c(-c2cccc3c2CCNC3)c1	-35%
Cc1noc(CN2C[C@@H]3CC[C@H]2CN(C2Cc4ccccc4C2)C3)n1	3.93%
CC1CCc2nn(CCNC(=O)Cc3ccc(F)cc3)c(=O)cc2C1 (stereo not drawn)	-65.3%
CC(C)c1cc(NC(=O)c2ccncc2)[nH]n1	-134%
c1ccc2c(c1)CN(c1ncnc3c1CCNC3)CCO2	65.9%
CCSc1ncc(-c2cc(C3CCC3)nc(N)c2C#N)cn1	-28.9%
COc1ccc(CNC(C)c2ccc(Cl)c(Cl)c2)c(OC)c1OC (stereo not drawn)	66%
CN(Cc1ccco1)[C@@H]1CN(Cc2nccs2)C[C@@H]2CCCO[C@@H]21	31.1%
OC1(CN2CCCCC2)CCN(c2cccc(C(F)(F)F)n2)C1 (stereo not drawn)	60.4%
CN(Cc1n[nH]c2c1CCC2)c1nc(C2CCCC2)nc2c1CNC2	2.51%
Cc1ccc(CN(CCCn2ccnc2)Cc2c[nH]cn2)s1	21.2%
CCc1ccc(CN(Cc2ccco2)C(C)C(C)C)nc1 (stereo not drawn)	-199%
COCCN(C)C[C@@H]1CN(C(=O)c2ccc(=O)n(C)c2)C[C@@H]1CO	-237%
Cc1cccc(OCC(O)CN2CCN(c3nccs3)CC2)c1 (stereo not drawn)	-7.68%
CC(Cn1cccn1)NC(=O)N1CCN(Cc2ccsc2)CC1 (stereo not drawn)	-55.3%
Cn1cc(S(=O)(=O)NCCc2ccsc2)cn1	-97%
Cc1cccc(CNC(C)c2ccc(OCC(=O)NC3CC3)cc2)c1 (stereo not drawn)	-21%
CCc1ccccc1Nc1noc2c1CN(C(=O)c1ccn(C)n1)CC2	-63.2%
CN(Cc1ccco1)[C@@H]1CN(Cc2ccco2)[C@@H]2CCCO[C@H]12	11.7%
